In the library only some 0.43% were active in any assay of this set; here they are far more common.
GAA inh = alpha-glucosidase (human) inhibition | AID 1466 | 200,000 compounds, 0.005% hits | Potency, µM (highest dose often 76.9 µM), inactives show at the top dose activity change, negative = inhibition, hits mostly inhibitors | P10253 | purified human GAA, 4-MU-alpha-glucoside fluorescence;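 also: potency is read from the fitted curve at half-maximal effect; plate controls were uninhibited enzyme wells for no effect and no-enzyme background for full effect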
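AC50 values come from Hill fits of compound titrations (up to 77 uM) against 4 nM human enzyme. Substrate 4-methylumbelliferyl-alpha-D-pyranoside at 400 uM, pH 5.0 citrate buffer, 20 min room temperature; fluorescence Ex 365/Em 440 after alkaline stop.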
GAA glycogen = inhibitors or activators of human alpha-glucosidase glycogen cleavage; P10253; recombinant GAA, glycogen substrate, Amplex Red glucose oxidase fluorescence; Potency, µM (doses to about 76.4 µM), inactives show top-dose activity change, negative = inhibition, hits mostly inhibitors; 300,000 compounds, 0.38% hits;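 also: potency is read from the fitted curve at half-maximal effect; 0% = full enzyme reaction and -100% = no-enzyme basal signal; the screen sought inhibitors and activators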
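Recombinant human enzyme (4 nM); glycogen substrate; 37 C, 40 min, pH 5.0. Readout: coupled glucose oxidase/Amplex Red fluorescence.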
GLA inh pH 4.5 = inhibitors of human alpha-galactosidase A at pH 4.5 | 230,000 tested, under 10 active | P06280 | purified enzyme, 4-MU-alpha-Gal fluorescence, pH 4.5 | activity change, negative = inhibition, % at 105 µM;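 also: 0% = full activity with enzyme and -100% = basal without enzyme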
GAA spleen mod = inhibits or activates alpha-glucosidase in human spleen homogenate; Potency, µM (doses to about 79.9 µM), for the others: at the highest dose activity change, negative = inhibition, usual class: inhibitors; 240,000 compounds, 0.006% hits; P10253; human spleen homogenate, 4-MU-alpha-glucoside fluorescence;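 also: potency is read from the fitted curve at half-maximal effect; 0% = enzyme with vehicle and -100% = no enzyme basal signal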
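Enzyme source: human spleen homogenate, 1 ug/well. Buffer 50 mM citric acid/K phosphate pH 5.0, 0.01% Tween-20. 4-MU-alpha-glucoside 1 mM; 37 C x 40 min; NaOH/glycine stop; fluorescence.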
N370S GC = N370S glucocerebrosidase modulation, Gaucher chaperone candidate; P04062; N370S GC spleen homogenate, 4MU-glucoside fluorescence; Potency, µM (doses to about 59.4 µM), without a hit: at the top dose activity change, negative = inhibition, most hits filed as inhibitors; 330,000 compounds, 0.092% hits;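 also: potency is read from the fitted curve at half-maximal effect; 0% = full enzyme activity and -100% = no enzyme basal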
GLA spleen mod = alpha-galactosidase A (human) modulation. P06280. human spleen homogenate, 4MU-alpha-Gal fluorescence, 40 min. Potency, µM (highest dose often 80 µM), for inactives: top-dose activity change, negative = inhibition, hits mostly inhibitors. 240,000 compounds, 0.008% hits. AID 2107;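 also: potency is read from the fitted curve at half-maximal effect; 0% = enzyme with vehicle and -100% = no enzyme basal signal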
Target sequence (P06280 32-429 limits assumed): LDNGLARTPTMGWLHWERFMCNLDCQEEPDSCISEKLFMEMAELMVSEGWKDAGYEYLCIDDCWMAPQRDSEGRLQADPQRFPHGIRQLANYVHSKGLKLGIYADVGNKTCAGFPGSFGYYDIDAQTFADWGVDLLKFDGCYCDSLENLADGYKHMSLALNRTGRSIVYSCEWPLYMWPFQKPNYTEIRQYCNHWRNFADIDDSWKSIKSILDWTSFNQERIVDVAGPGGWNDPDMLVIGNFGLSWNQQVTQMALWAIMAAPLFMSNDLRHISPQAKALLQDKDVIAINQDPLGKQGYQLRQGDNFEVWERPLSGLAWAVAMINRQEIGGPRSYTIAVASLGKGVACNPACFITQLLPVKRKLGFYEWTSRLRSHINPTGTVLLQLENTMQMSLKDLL
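Human spleen homogenate (1 ug) as enzyme source, 4-methylumbelliferyl-alpha-D-galactopyranoside 1 mM final, citrate/phosphate pH 5.0 with 0.01% Tween-20. Compounds 40 min at 37C, NaOH/glycine stop; fluorescence Ex 365/Em 440, Hill-fit AC50.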
An asterisk follows results filed as active; [ ] = dose if it differs, or a comment. Calls follow the shape of the dose curve; as a rule, active = well fitted curve in the direction sought with a large enough effect; inconclusive = small, poorly fitted or top-dose-only effect, or another doubt; inactive = no such curve, though single readings can be large; an effect the other way counts as inactive or inconclusive.

`CSCC[C@H](NC(=O)[C@H](Cc1ccccc1)NC(=O)[C@H](Cc1cnc[nH]1)NC(=O)CNC(=O)[C@@H](NC(=O)[C@H](C)NC(=O)[C@H](Cc1c[nH]c2ccccc12)NC(=O)[C@H](CCC(N)=O)NC(=O)[C@@H]1CCCN1C(=O)[C@@H](NC(=O)[C@@H]1CCC(=O)N1)C(C)C)C(C)C)C(N)=O` gave GAA spleen mod -1.2%, N370S GC -4.1% and GLA spleen mod -1.1%.
`C[C@H]1Cc2c(COc3ccccc3)nc3c(c2CO1)CN(C(=O)C1CCCCC1)CC3` gave GLA inh pH 4.5 11.8, GAA spleen mod -0.5%[17.4 µM], N370S GC -9.6%[12.8 µM] and GLA spleen mod -5.9%[17.5 µM].
`N=C1C=CC(=C(c2ccc(N)cc2)c2ccc(N)cc2)C=C1` gave GAA spleen mod 8.0%, N370S GC 3.55µM* and GLA spleen mod 4.1%.
For Cn1c(=O)c2c(nc(N/N=C/c3cccs3)n2C)n(C)c1=O the results were GAA inh -10.0%, GAA glycogen inconclusive, GLA inh pH 4.5 -2.9, GAA spleen mod -7.7%, N370S GC -3.3% and GLA spleen mod -7.7%.
COc1ccc2c(c1)O[C@@H](c1ccc3c(c1)OCO3)[C@H](OC(=O)NCCOc1ccccc1)C2=O was read as GLA inh pH 4.5 -3.1, GAA spleen mod 3.0%, N370S GC 7.1% and GLA spleen mod 1.4%.
Screening COc1ccc(Nc2nc(-c3ccccc3)nc3ccccc23)cc1 returned GAA glycogen -12.8% and N370S GC inconclusive.
`COc1ccc(OCCn2cc(/C(N)=N/O)c3ccccc32)cc1` gave GAA inh inconclusive, GAA glycogen 12.5µM*, GLA inh pH 4.5 1.2, GAA spleen mod -4.7%, N370S GC -15.3% and GLA spleen mod 9.3%.
For COc1ccc(CNC(=O)Nc2cccs2)cc1OC the results were GAA inh -7.5%, GAA glycogen 10µM*, GLA inh pH 4.5 1.8, GAA spleen mod 2.1%, N370S GC 3.1% and GLA spleen mod 5.3%.
`COc1cc(NC(=O)N2c3ccccc3Sc3ccccc32)c(C(=O)O)cc1OC` gave N370S GC 6.9%.
Screening O=C1/C(=C/c2ccc(O)c(O)c2)Oc2cc(O)ccc21 returned GAA glycogen 22.4µM*, GLA inh pH 4.5 -2.7, GAA spleen mod -2.1%, N370S GC -26.0% and GLA spleen mod -4.2%.
For CCOc1cc(-c2nc3ccccn3c2NCC2CCCO2)ccc1O (configuration not stated) the results were GAA inh 2.0%, GAA glycogen 24.9µM*, GLA inh pH 4.5 2.2, GAA spleen mod -19.4%, N370S GC 3.2% and GLA spleen mod -9.0%.
`Oc1ccc(/C=N/Nc2ccc(C(F)(F)F)cn2)cc1` gave GAA inh -9.6%, GAA glycogen 22.4µM*, GLA inh pH 4.5 -11.5, GAA spleen mod -4.6%, N370S GC -1.2% and GLA spleen mod 12.8%.
For Cc1ccc(CNc2ccc(N3CCOCC3)c(Cl)c2)cc1 the results were N370S GC 9.0%.
For Cc1c(C)n(Cc2ccc(F)cc2)c2ccc(C(=O)NCCN3CCOCC3)cc12 the results were GAA glycogen 3.6%[76.3 µM] and N370S GC 14.1µM*.
CCc1ccc(C2CC(=O)c3c([nH]c(C(=O)OCC4CCCCC4)c3C)C2)cc1 (configuration not stated) was read as GAA glycogen -6.1%[76.3 µM].
Screening Cc1ccc(SCC(Cc2ccccc2)N2CCN(C)CCC2=O)cc1 (configuration not stated) returned GAA spleen mod 1.4%, N370S GC -8.5% and GLA spleen mod 1.2%.
Screening Cc1c(N=Cc2nc3ccccc3[nH]2)c(=O)n(-c2ccccc2)n1C returned GAA inh -8.1%, GAA glycogen 8.91µM*, GLA inh pH 4.5 8.0, GAA spleen mod 5.5%, N370S GC 12.1% and GLA spleen mod 9.5%.
